# Active and inactive are the calls of the source. Unless noted, how the calls were made is not given here.
# Key:
# [1] = system: Wnt5a (protein binding on small-molecule microarray); experiment: Wnt5a binders on small-molecule microarray, primary screen, biophysical, 635/667 nm fluorescence (AID 1142); conditions: 635 nm fluorescence, higher = more signal;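 further: fluorescence read at 667 nm with signal to noise per printed feature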
# [2] = cell viability in Huh7 cells, primary screen, cytotoxicity control for HCV replication inhibitor project, CellTiter-Glo luminescence, basal, 48 h (AID 1143); conditions: Huh7 HCV replicon, higher = more signal, called active from +8 up or from −8 down;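 further: Huh7 hepatoma cells carrying a hepatitis C replication reporter with no stimulus; test concentration not given here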
# [3] = P. aeruginosa biofilm formation inhibitors, primary screen, PAO1 strain, BacTiter-Glo luminescence, LB-PBS (AID 1144); conditions: 12 h, higher = more signal
# [4] = CREB reporter modulators without forskolin, primary screen, cell-based, PC12, CRE-LacZ reporter, unstimulated (AID 1145); conditions: no forskolin, luminescence, 4.5 h, higher = more signal, called active from +8 up or from −8 down
# [5] = CREB reporter modulators under forskolin, primary screen, cell-based, PC12, CRE-LacZ reporter, forskolin-stimulated (AID 1146); conditions: luminescence, 4.5 h, higher = more signal, called active from +8 up or from −8 down;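 further: PC12 cells with 6xCRE LacZ reporter stimulated by forskolin 10 µM; beta-galactosidase reporter signal reflecting CREB driven transcription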
# [6] = target: Streptavidin (Streptomyces avidinii) (UniProt P22629); experiment: streptavidin binders on small-molecule microarray, primary screen, artefact control for SMM compound annotation, biophysical, 635/667 nm fluorescence (AID 1147); conditions: streptavidin binding, higher = more signal;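 further: signal reflects streptavidin binding to arrayed compounds as a control protein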
# Sequence of Streptavidin (Streptomyces avidinii) (P22629 whole entry, looked up): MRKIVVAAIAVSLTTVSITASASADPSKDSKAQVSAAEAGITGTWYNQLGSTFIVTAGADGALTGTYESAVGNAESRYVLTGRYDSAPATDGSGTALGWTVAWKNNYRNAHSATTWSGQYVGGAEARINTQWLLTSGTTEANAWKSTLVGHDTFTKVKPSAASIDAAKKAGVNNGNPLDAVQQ
# [7] = small-molecule binders of probe aInhba, primary screen, biochemical, small-molecule microarray, 635/667 nm fluorescence (AID 1148); conditions: higher = more signal;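 further: score merges 667nm spot fluorescence with signal-to-noise for antibody binding to printed compounds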
# [8] = target: Torsin-1A (Homo sapiens) (UniProt O14656); experiment: torsin A binders from cell lysate, primary screen, small-molecule microarray, wild-type, 635/667 nm (AID 1149); conditions: COS7 hTOR1A-WT lysate, 635 nm fluorescence, higher = more signal
# Sequence of Torsin-1A (Homo sapiens) (O14656 whole entry, looked up): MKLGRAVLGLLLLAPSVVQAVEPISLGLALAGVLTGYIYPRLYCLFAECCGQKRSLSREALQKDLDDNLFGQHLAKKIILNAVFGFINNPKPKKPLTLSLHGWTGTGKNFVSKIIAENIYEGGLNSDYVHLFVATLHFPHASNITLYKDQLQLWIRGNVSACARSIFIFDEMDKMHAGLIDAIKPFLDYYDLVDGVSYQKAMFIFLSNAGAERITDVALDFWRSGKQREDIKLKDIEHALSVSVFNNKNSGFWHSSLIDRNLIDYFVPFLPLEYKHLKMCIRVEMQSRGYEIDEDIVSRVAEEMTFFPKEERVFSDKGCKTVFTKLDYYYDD
# [9] = target: Torsin-1A (Homo sapiens) (UniProt O14656); experiment: small-molecule binders of mutant TOR1A in lysate, primary screen, cell lysate, small-molecule microarray, COS7 lysate, 635/667 nm fluorescence (AID 1150); conditions: COS7 hTOR1A mutant lysate, 635 nm fluorescence, higher = more signal;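 further: score pools 667 nm emission and signal to noise measuring lysate protein binding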
# [10] = system: Sonic hedgehog protein (Shh); experiment: small-molecule binders of Shh protein, primary screen, biochemical, small-molecule microarray, 635/667 nm fluorescence (AID 1151); conditions: small-molecule microarray binding, 635 nm fluorescence; higher = more signal;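 further: Shh protein binding to compounds spotted on small-molecule microarray slides; score combines spot fluorescence intensity with signal-to-noise across triplicate slides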
# [11] = E. coli DRC41 culture turbidity changes, primary screen, E. coli filamentation inducer project, strain DRC41, OD650, 48 h (AID 1152);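 further: E. coli MC1000 strain DRC41 lacking acrAB efflux pump and sulA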; conditions: E. coli DRC41 (acrAB sulA), higher = more signal, called active from +8 up or from −8 down
# [12] = small-molecule binders of probe aLefty1, primary screen, biochemical, small-molecule microarray, 635/667 nm fluorescence (AID 1153); conditions: higher = more signal;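 further: score merges spot fluorescence with signal-to-noise ratio from the scanned slide images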
# [13] = PSAC antagonists in infected red cells, primary screen, cell-based, P. falciparum Indochina, OD700, 1 h (AID 1154); conditions: P. falciparum Indochina infected RBC osmotic lysis, higher = more signal, called active from +8 up or from −8 down
# [14] = PSAC antagonists in infected red cells, primary screen, cell-based, P. falciparum Indochina, OD700, 2 h (AID 1155);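 further: lysis reports solute entry through the parasite surface anion channel PSAC; channel blockers reduce lysis of infected cells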; conditions: P. falciparum Indochina infected erythrocytes, osmotic lysis OD700; higher = more signal, called active from +8 up or from −8 down
# [15] = osmotic lysis modulators in infected erythrocytes, primary screen, PSAC antagonist project, cell-based, P. falciparum Indochina, OD700, 3 h (AID 1156); conditions: higher = more signal, called active from +8 up or from −8 down
# [16] = PSAC antagonists in infected red cells, primary screen, cell-based, P. falciparum Indochina, OD700, 18 h (AID 1157); conditions: P. falciparum Indochina infected erythrocytes, osmotic lysis OD700, 18 h; higher = more signal, called active from +8 up or from −8 down
# [17] = modulators of S6 phosphorylation in cells, primary screen, cell-based, A549, cytoblot, luminescence, serum-stimulated (AID 1158); conditions: A549 phospho-S6 cytoblot, 5 h, higher = more signal;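 further: serum-stimulated A549 lung adenocarcinoma cells; signal is phosphorylated S6 detected by cytoblot immunostaining with HRP secondary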
# [18] = target: NADPH oxidase 2 (Homo sapiens) (UniProt P04839); experiment: NOX2-dependent H2O2 signal modulators, primary screen, NOX inhibitor project, cell-based, HEK293-NOX2, PMA-stimulated, Amplex Red fluorescence (AID 1159); conditions: 45 min, higher = more signal, called active from +8 up or from −8 down; further: test concentration not given here
# Sequence of NADPH oxidase 2 (Homo sapiens) (P04839 whole entry, looked up): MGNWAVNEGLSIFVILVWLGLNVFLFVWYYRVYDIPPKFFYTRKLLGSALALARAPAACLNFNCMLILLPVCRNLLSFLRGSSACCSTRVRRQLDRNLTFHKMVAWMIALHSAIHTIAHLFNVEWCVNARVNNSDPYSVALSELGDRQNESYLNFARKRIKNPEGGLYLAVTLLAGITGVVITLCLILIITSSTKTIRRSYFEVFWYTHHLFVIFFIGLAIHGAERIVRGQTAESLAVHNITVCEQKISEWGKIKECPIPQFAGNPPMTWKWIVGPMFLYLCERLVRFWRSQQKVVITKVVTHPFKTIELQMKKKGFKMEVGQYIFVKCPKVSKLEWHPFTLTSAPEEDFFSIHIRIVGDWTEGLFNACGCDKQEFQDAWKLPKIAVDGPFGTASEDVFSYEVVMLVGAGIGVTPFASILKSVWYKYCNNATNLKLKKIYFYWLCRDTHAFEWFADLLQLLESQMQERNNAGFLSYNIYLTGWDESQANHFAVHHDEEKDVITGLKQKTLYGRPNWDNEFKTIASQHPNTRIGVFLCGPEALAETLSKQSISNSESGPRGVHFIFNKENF
# [19] = target: NADPH oxidase 4 (Homo sapiens) (UniProt Q9NPH5); experiment: NOX4-dependent H2O2 signal modulators, primary screen, NOX inhibitor project, cell-based, HEK293-NOX4, tetracycline-induced, Amplex Red fluorescence (AID 1160); conditions: 45 min, higher = more signal, called active from +8 up or from −8 down
# Sequence of NADPH oxidase 4 (Homo sapiens) (Q9NPH5 whole entry, looked up): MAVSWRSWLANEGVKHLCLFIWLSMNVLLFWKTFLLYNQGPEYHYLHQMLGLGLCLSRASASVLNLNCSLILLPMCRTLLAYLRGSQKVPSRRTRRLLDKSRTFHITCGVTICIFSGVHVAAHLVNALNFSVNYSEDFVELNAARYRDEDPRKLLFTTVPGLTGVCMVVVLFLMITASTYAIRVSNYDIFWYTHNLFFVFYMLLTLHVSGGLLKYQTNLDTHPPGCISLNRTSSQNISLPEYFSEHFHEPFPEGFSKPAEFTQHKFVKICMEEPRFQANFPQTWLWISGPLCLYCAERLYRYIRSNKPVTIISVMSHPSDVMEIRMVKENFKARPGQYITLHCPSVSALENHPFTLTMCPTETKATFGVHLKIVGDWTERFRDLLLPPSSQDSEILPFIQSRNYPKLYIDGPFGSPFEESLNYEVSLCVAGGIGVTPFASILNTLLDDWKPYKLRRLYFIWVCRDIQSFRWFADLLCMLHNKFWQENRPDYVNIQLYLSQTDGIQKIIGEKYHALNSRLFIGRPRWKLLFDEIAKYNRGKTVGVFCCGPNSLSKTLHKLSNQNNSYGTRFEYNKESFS
# [20] = target: NADPH oxidase 5 (Homo sapiens) (UniProt Q96PH1); experiment: NOX5-dependent H2O2 signal modulators, primary screen, NOX inhibitor project, cell-based, HEK293-NOX5, Amplex Red fluorescence (AID 1161); conditions: HEK293-NOX5, ionomycin, 45 min, higher = more signal
# Sequence of NADPH oxidase 5 (Homo sapiens) (Q96PH1 whole entry, looked up): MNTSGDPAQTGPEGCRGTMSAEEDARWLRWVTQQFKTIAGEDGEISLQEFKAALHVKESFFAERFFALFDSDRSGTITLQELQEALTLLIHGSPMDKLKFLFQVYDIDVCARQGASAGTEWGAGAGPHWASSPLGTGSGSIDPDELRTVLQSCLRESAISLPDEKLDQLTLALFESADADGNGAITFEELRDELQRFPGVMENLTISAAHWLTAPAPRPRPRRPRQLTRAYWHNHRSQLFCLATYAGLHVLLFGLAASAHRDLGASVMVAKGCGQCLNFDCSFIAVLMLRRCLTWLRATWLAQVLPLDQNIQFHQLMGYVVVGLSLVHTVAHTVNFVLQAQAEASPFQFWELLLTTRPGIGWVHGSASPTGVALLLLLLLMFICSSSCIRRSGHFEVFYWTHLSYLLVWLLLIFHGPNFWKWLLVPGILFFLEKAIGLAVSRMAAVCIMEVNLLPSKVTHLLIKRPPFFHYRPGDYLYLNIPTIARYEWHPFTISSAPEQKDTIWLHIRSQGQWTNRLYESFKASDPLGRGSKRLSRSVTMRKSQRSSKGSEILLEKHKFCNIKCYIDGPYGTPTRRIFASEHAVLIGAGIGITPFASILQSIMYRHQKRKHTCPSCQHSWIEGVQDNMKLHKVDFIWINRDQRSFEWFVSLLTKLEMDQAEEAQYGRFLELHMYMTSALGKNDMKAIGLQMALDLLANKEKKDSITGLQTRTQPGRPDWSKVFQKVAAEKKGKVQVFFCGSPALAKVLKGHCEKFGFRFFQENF
SMILES,composite z-score [1],z-score [2],z-score [3],z-score [4],z-score [5],composite z-score [6],composite z-score [7],composite z-score [8],composite z-score [9],composite z-score [10],z-score [11],composite z-score [12],z-score [13],z-score [14],z-score [15],z-score [16],z-score [17],z-score [18],z-score [19],z-score [20]
COC(=O)[C@@]1(Cc2ccc(OC)cc2)[C@H]2c3cc(C(=O)N4CCCC4)n(Cc4c(CO)[nH]cc(C)c4=O)c3C[C@H]2CN1C(=O)c1ccccc1,0.702,-1.1 (inactive),-0.101 (inactive),0.37 (inactive),1.41 (inactive),1.51,0.0569,0.272,1.25,-0.65,-0.552 (inactive),0.213,0.843 (inactive),-0.163 (inactive),0.455 (inactive),-1.46 (inactive),2.57,0.753 (inactive),0.386 (inactive),-4.96
CCCC#C[Si](O[C@H](CC)c1cn(Cc2ccccc2)nn1)(C(C)C)C(C)C,0.24,-1.01 (inactive),0.171 (inactive),-0.374 (inactive),0.04 (inactive),1.72,0.0541,0.732,0.563,1.27,0.991 (inactive),0.687,0.708 (inactive),0.3 (inactive),-0.929 (inactive),0.358 (inactive),0.113,0.442 (inactive),-0.11 (inactive),0.521
[N-]=[N+]=Nc1ccccc1C[C@@]1(C(=O)NCC(O)CO)N=C(c2ccc(OCCCO)cc2)O[C@@H]1c1ccccc1 (stereo not given in full),0.674,-3.5 (inactive),0.557 (inactive),-0.16 (inactive),-0.57 (inactive),1.45,0.0047,0.744,0.944,-0.538,0.445 (inactive),0.102,26.6 (active),14.1 (active),2.05 (inactive),1.87 (inactive),0.122,2.51 (inactive),0.662 (inactive),-0.946
CCOC(=O)C1=CC[C@@H](c2ccc(OC)cc2)N(S(=O)(=O)c2ccc(C)cc2)[C@H]1c1ccc(C)cc1,0.151,-2.4 (inactive),0.12 (inactive),-0.415 (inactive),-0.24 (inactive),0.778,0.1,-0.414,0.308,-0.625,-1.22 (inactive),0.578,0.833 (inactive),0.905 (inactive),-0.715 (inactive),0.68 (inactive),-0.752,0.864 (inactive),-0.627 (inactive),0.0417
C=CC[C@@]1(C(=O)OC)N=C(c2ccc(OCCCO)cc2)O[C@@H]1c1ccccc1N=[N+]=[N-],0.938,-3.5 (inactive),-1.57 (inactive),1.79 (inactive),-0.775 (inactive),-0.195,0.286,0.288,0.672,2.02,0.0465 (inactive),0.398,30.6 (active),27.4 (active),4.11 (inactive),5.12 (inactive),0.581,-0.471 (inactive),1.43 (inactive),-0.0237
COC(=O)C1=CC(CCCO)=CC(c2cccs2)N(Cc2cc3c(cc2Br)OCO3)C=C1C(=O)OC (stereo not given),0.46,-1.96 (inactive),0.587 (inactive),0.326 (inactive),0.458 (inactive),1.99,0.0659,0.565,1.12,0.322,0.801 (inactive),-0.0629,5.84 (inactive),1.17 (inactive),0.277 (inactive),0.621 (inactive),-0.176,1 (inactive),-1.26 (inactive),1.05
CCCCCC1=C2CNC(CC(C)C)(C(=O)OC)C=C2C(C)C1=O (stereo not given),-0.025,-0.575 (inactive),0.661 (inactive),0.0041 (inactive),0.728 (inactive),0.428,0.0668,-0.276,-0.207,-0.242,-1.07 (inactive),0.172,1.5 (inactive),-0.602 (inactive),0.836 (inactive),0.347 (inactive),-0.245,-0.0792 (inactive),-0.636 (inactive),-2.61
C[C@@H]1ON(c2ccc(I)cc2)[C@H](c2cccc(NC(=O)OCC3c4ccccc4-c4ccccc43)c2)[C@H]1C(=O)N1C(=O)OC[C@H]1Cc1ccccc1,0.0217,-0.659 (inactive),-0.215 (inactive),2.13 (inactive),-0.0677 (inactive),0.226,-0.0893,0.579,-0.0059,0.851,1.26 (inactive),0.185,-0.261 (inactive),0.755 (inactive),0.0181 (inactive),0.0584 (inactive),-0.447,-0.143 (inactive),-2.58 (inactive),-2.6
